From the supplement of paper PMC3334620
Over roughly 33,000 sequences, “E-score (-0.5 to 0.5)” has its median near -0.0034; the highest 2% begin near 0.25. The full list was thinned out, with the highest values kept by preference.

target: T1, Yap3 (UniProt P38749); assay: PBM E-score (8-mer binding enrichment) (E-score (-0.5 to 0.5)); higher = stronger / more preferred TF binding; conditions: protein concentration: 100 nM; construct: GST-full length
T1 sequence: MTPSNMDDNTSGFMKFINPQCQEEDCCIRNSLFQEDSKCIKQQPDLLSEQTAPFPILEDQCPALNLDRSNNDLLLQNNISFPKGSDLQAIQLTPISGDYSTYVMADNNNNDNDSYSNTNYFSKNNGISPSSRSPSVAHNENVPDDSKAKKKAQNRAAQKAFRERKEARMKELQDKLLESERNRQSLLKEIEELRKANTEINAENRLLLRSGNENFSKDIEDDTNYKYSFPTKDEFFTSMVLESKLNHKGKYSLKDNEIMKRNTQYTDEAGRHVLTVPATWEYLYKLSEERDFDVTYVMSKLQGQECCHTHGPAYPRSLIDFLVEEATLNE
Procedure: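 Universal 'all 10-mer' protein binding microarrays (Agilent AMADID 015681) probed with GST-tagged S. cerevisiae TFs (full-length or DBD) made by in vitro transcription/translation (PURExpress), about 100-200 nM. Bound TF was detected with fluorescent anti-GST. Each ungapped 8-mer (which stands for itself and its reverse complement) is scored by the PBM enrichment score (E-score), a modified Wilcoxon-Mann-Whitney statistic from -0.5 to +0.5, computed with the Universal PBM Analysis Suite. Scale: above 0.35 generally sequence-specific binding.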

| Sequence | PBM E-score |
| --- | --- |
| GGCTTCCC | -0.127 |
| CAATGAAA | 0.077 |
| ATAAAGTA | 0.286 |
| CAATGATA | 0.137 |
| CCAACATC | -0.011 |
| AAGGATTC | -0.129 |
| AGGGGCAA | 0.0575 |
| AGCAGAGA | -0.0117 |
| CATTTCAA | 0.265 |
| TCCTTTCA | 0.062 |
| CTCGACGC | 0.0226 |
| AAAAACTC | 0.072 |
| CAGAAGCA | 0.137 |
| GTAATTAA | 0.259 |
| ATGGTGGA | -0.062 |
| AATTGGGC | 0.0215 |
| CTTGTTAA | 0.022 |
| GGAAAACC | -0.11 |
| TAATAAAA | 0.324 |
| GTTGTTTA | 0.273 |
| CGTCCTTC | 0.0406 |
| AATCATGA | 0.275 |
| GGACTGTA | -0.0642 |
| CTCCTCCC | -0.358 |
| GATATTAC | 0.371 |
| AACTAGCT | -0.0564 |

| Sequence | PBM E-score |
| --- | --- |
| GTTATTTA | 0.165 |
| GGCTGCAC | -0.206 |
| ATGGTATA | 0.262 |
| ACTTTACA | 0.052 |
| ATTTTACC | 0.297 |
| ATTACAAT | 0.125 |
| TTAAACAA | -0.026 |
| CTGGTCTA | -0.0194 |
| GATTGGAC | 0.0901 |
| CAACAGGG | -0.116 |
| AGTAAGCA | 0.00993 |
| GGAAGGTA | -0.0252 |
| ATTATCTG | 0.119 |
| AGTTTGCC | 0.175 |
| AATATTCG | 0.223 |
| ATAACACA | 0.273 |
| CGGTTTTA | -0.106 |
| AAATGATC | -0.129 |
| GGATCCAA | 0.138 |
| ATATGGAC | 0.0106 |
| ATTGCAAT | 0.283 |
| ACAACTGC | 0.0481 |
| CACTGCTA | 0.025 |
| AGTAATCA | 0.117 |
| CGCGCTGA | 0.0303 |
| ATTTCGAG | 0.141 |

| Sequence | PBM E-score |
| --- | --- |
| CATCTACC | 0.145 |
| GTATATCA | 0.0881 |
| CTTTAATC | 0.152 |
| CACCTGGG | -0.178 |
| CGGAAGAC | -0.00677 |
| ATTTTATA | 0.331 |
| AAACCACC | 0.0609 |
| AGATCTAC | 0.0426 |
| CACCCATG | -0.014 |
| CTAATCAC | 0.271 |
| TGAGCTCA | 0.0969 |
| CCTGCGCA | -0.158 |
| AGCCAGGA | -0.0633 |
| AAACATAC | 0.0457 |
| TAGTAAGA | 0.227 |
| GTACGTAC | 0.0261 |
| GATAGTAA | 0.11 |
| ATGCATTC | 0.0938 |
| ATAGCGTG | -0.00896 |
| AGCATTCG | -0.106 |
| GTCAGCCA | -0.0924 |
| AATTTCAG | 0.0354 |
| CATTCACG | -0.0375 |
| ATTACGCC | 0.0197 |
| ATTATATG | 0.221 |
| ATTACGAC | 0.269 |

| Sequence | PBM E-score |
| --- | --- |
| CTTGGTAC | 0.172 |
| ATTAGTTG | 0.192 |
| AAATGATT | 0.19 |
| AGTATTAG | 0.327 |
| TAATTTCA | 0.309 |
| GTGCACTA | 0.0636 |
| TAACATAA | 0.337 |
| CTTAGGTC | -0.0924 |
| GTTACTGA | 0.106 |
| GGAATTTA | 0.173 |
| AAATCCAC | 0.0662 |
| CCATCGTA | 0.0169 |
| ATATTACA | 0.226 |
| AGTTATTA | 0.184 |
| AATAGTTG | 0.267 |
| GATCAGAC | -0.0877 |
| ATCAGTAG | 0.0393 |
| GCATCATA | 0.193 |
| TATTAACA | 0.23 |
| CACTATAA | -0.00697 |
| ACATGTAC | 0.112 |
| GAATATTC | 0.194 |
| ATTAGTGG | 0.243 |
| AGGCTATC | -0.203 |
| CTTACTAC | 0.211 |
| AATATTAC | 0.31 |

| Sequence | PBM E-score |
| --- | --- |
| AAAATTAC | 0.273 |
| CTATATAC | 0.367 |
| AATGCAAC | 0.104 |
| AACCATCC | -0.0788 |
| AGAATGCC | -0.00977 |
| AGGGGTTG | -0.134 |
| GATTAATC | 0.117 |
| AAAGACAA | 0.261 |
| AATGAGAC | -0.0964 |
| AAAATATC | 0.257 |
| CGCTAACA | 0.118 |
| GCATAACA | 0.157 |
| TCATATGA | 0.317 |
| GAATATAA | 0.195 |
| GATCGACA | -0.00076 |
| AACGCGAG | 0.126 |
| GATTACGA | 0.291 |
| GCATGGGA | -0.197 |
| CAAGTTCA | -0.00101 |
| CTATCTTA | 0.126 |
| CAAGTTGG | 0.106 |
| CATCTCAA | 0.108 |
| CGCCATCC | -0.247 |
| AGTAGATA | 0.273 |
| ATAAGAAC | 0.289 |
| ATCTAAGG | 0.0735 |

| Sequence | PBM E-score |
| --- | --- |
| AATGCGAC | 0.106 |
| ACATAAGA | 0.185 |
| AGCTACTA | 0.0917 |
| ATAAGAAA | 0.207 |
| ATTAATTC | 0.3 |
| AAATATCA | 0.187 |
| ACCATCAC | 0.0126 |
| AATTTATC | 0.325 |
| TGCGTGAA | 0.107 |
| CGCGTGGA | -0.183 |
| CCCTGGCC | -0.333 |
| AATATGAC | 0.223 |
| AGAATTTC | -0.00706 |
| AGTGCATA | -0.0677 |
| AATAATCC | 0.109 |
| GATTAGAA | 0.0967 |
| ATGGTTCC | 0.0898 |
| GTTTTAAA | 0.235 |
| ATTATTTC | 0.302 |
| CATTAATA | 0.193 |
| CAATTGGC | 0.179 |
| AAACGGAT | 0.277 |
| GAGGCATC | -0.206 |
| ATTGTTCA | 0.159 |
| GCAATGTA | 0.0481 |
| TTAGTCAA | 0.27 |

| Sequence | PBM E-score |
| --- | --- |
| ATTTTCAG | 0.286 |
| AAATATAG | 0.117 |
| AGCAATTC | 0.134 |
| ATAATTAG | 0.347 |
| TATAGTAA | 0.27 |
| AAGTACTT | -0.202 |
| AAATATTC | 0.162 |
| CCTGGGTA | -0.172 |
| TACGTAAA | 0.319 |
| CCATATGA | 0.00159 |
| GCTTGGAC | -0.0766 |
| CCTTTGTA | -0.135 |
| AAAATGAA | 0.208 |
| TGTACCAA | 0.0503 |
| ATTATAAA | 0.231 |
| ACTTACGA | 0.315 |
| AATTACTA | 0.325 |
| ACATTAAA | 0.229 |
| CAGTGAAC | 0.161 |
| ATGAGTAA | 0.284 |
